Test results as given in PubChem BioAssay (Tox21).
Results filed as inconclusive are left out. Active and inactive are the calls of the source. Calls come from the whole dose curve; as a rule, active = well fitted curve in the direction sought with a large enough effect in the repeat runs; inconclusive = weak or mixed curves; inactive = no such curve, though single readings can be large; an effect the other way counts as inactive or inconclusive.

Molecular target: Nuclear receptor subfamily 1 group I member 2 (Homo sapiens) (UniProt O75469)
Assay: Human pregnane X receptor (PXR) small molecule agonists, qHTS assay (AID 1346982); note: nearly all actives have a fitted effect of over 35% in size
Conditions: PXR-Luc HepG2, CYP3A4 luciferase reporter, 24 h; series mostly up to 92.4 µM
Method in brief: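 PXR-Luc HepG2 cells (CYP3A4 promoter-driven luciferase) were seeded in medium with 5% charcoal-stripped FBS, left 5 hr at 37 C, then exposed to compounds in DMSO for 24 hr. Luminescence was read after ONE-Glo addition.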
% is set by controls: 0 for no effect and ±100 for the full control effect; potency is the fitted concentration of half-maximal effect.

Nuclear receptor subfamily 1 group I member 2 (Homo sapiens), sequence (O75469 whole entry, looked up): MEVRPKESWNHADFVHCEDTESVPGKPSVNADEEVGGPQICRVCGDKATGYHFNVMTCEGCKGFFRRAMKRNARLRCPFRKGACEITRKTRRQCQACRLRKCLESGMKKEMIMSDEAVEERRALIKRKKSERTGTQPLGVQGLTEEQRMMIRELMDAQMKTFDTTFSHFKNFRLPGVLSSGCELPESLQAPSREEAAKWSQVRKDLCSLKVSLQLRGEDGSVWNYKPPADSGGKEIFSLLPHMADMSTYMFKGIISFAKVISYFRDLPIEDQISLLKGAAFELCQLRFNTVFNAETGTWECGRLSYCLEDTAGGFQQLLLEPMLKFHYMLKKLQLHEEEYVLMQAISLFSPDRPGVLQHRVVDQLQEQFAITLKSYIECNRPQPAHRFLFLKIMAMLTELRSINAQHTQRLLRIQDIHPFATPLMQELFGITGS

Row | SMILES | Potency
1 | COC(=O)/C=C/C(C)=C\C=C\C(C)=C\C=C\C=C(C)\C=C\C=C(C)\C=C\C(=O)O | 54.5 µM (active)
2 | CC(=O)OCC(=O)[C@@]1(O)CC[C@H]2[C@@H]3CCC4=CC(=O)C=C[C@]4(C)[C@@]3(F)[C@@H](O)C[C@@]21C | inactive
3 | O=C(N[C@@H](Cc1ccccc1)[C@@H](O)C(=O)N1C[C@@H](O)[C@@H](O)C1)c1cc2cc(Cl)ccc2[nH]1 | inactive
4 | CCC(C(=O)O)c1ccc(N2Cc3ccccc3C2=O)cc1 (stereo not drawn) | 4.73 µM (active)
5 | O=[N+]([O-])c1ccc(Cl)cc1Cl | inactive

Molecular target: Nuclear receptor subfamily 1 group I member 2 (Rattus norvegicus) (UniProt Q9R1A7)
Assay: Rat pregnane X receptor (rPXR) activation by small molecules, qHTS assay (AID 1346983); note: nearly all actives have a fitted effect of over 20% in size
Conditions: rPXR luciferase reporter cells, One-Glo luminescence, 24 h; max activation: hits give high values
Method in brief: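 Cell-based rPXR activation assay: rPXR cells, 2,000 per well, rested 5hr at 37 C, then exposed to compounds in DMSO for 24 hr at 37 C. Luciferase activity read by One-Glo luminescence after 30 min at room temperature.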

Nuclear receptor subfamily 1 group I member 2 (Rattus norvegicus), sequence (Q9R1A7 whole entry, looked up): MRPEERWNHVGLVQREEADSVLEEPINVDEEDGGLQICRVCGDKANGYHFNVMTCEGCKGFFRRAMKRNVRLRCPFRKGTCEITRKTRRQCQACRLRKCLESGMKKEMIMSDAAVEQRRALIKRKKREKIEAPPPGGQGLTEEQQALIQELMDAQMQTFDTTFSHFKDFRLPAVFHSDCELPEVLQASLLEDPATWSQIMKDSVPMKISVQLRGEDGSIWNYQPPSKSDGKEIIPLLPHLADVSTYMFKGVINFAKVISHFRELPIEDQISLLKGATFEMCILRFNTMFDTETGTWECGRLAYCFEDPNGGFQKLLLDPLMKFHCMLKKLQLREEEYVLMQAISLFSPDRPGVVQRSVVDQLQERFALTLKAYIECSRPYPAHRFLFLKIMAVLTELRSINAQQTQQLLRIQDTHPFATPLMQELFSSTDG

Row | SMILES | max activation | Potency
6 | CC(C(=O)O)c1ccc2c(c1)Cc1cccnc1O2 (stereo not drawn) | -0.373% (inactive) | 
7 | CCc1ccc(C(=O)C(C)CN2CCCCC2)cc1 (stereo not drawn) | -6.71% (inactive) | 
8 | CCc1c(C)[nH]c2c1C(=O)C(CN1CCOCC1)CC2 (stereo not drawn) | -1.99% (inactive) | 
9 | CC(=O)OCC(=O)[C@@]1(O)CC[C@H]2[C@@H]3CCC4=CC(=O)C=C[C@]4(C)[C@@]3(F)[C@@H](O)C[C@@]21C |  | 8.91 µM (active)
10 | CC1(COc2ccc(CC3SC(=O)NC3=O)cc2)CCCCC1 (stereo not drawn) | 5.72% (inactive) | 

Molecular target: Cytochrome P450 2D6 (Homo sapiens) (UniProt P10635)
Assay: Cytochrome P450 Family 2 Subfamily D Member 6 (CYP2D6) small molecule antagonists: luciferase reporter qHTS assay (AID 1671196); note: nearly all actives have a fitted effect of over 50% in size
Conditions: P450-Glo CYP2D6 enzyme assay, luciferin luminescence, 1 h; series mostly up to 115 µM
Method in brief: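 CYP2D6 enzyme–substrate mix was held with compound for 10 min at room temperature, then NADPH regeneration solution was added and the reaction ran 1 h at room temperature. Luciferin product was detected by luminescence after 20 min with detection reagent.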

Cytochrome P450 2D6 (Homo sapiens), sequence (P10635 whole entry, looked up): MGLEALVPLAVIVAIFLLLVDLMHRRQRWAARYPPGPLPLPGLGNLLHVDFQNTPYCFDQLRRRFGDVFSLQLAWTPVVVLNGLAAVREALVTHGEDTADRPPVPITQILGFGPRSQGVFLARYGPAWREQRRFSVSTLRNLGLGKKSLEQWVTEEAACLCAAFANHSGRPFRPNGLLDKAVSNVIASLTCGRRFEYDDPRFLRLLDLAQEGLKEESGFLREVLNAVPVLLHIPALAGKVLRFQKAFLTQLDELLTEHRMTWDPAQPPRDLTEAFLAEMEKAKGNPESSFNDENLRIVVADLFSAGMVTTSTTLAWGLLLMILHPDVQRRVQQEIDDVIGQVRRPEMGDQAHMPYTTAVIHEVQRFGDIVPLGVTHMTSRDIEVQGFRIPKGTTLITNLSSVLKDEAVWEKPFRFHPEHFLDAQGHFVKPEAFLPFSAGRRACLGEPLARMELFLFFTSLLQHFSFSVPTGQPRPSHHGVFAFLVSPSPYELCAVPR

Row | SMILES | Potency | activity change, negative = inhibition
11 | CC(C(=O)O)c1ccc2c(c1)Cc1cccnc1O2 (stereo not drawn) | inactive | 
12 | C=CC(=O)NC(C)(C)C | inactive | 
13 | CCCCCO | inactive | 
14 | Cc1ccc(Cl)c(OCC(O)CNC(C)(C)C)c1 (stereo not drawn) | 1.1 µM (active) | 
15 | CC(C)(C)c1cc(C=O)cc(C(C)(C)C)c1O | inactive | 
16 | C(/C=C/C=C/Nc1ccccc1)=Nc1ccccc1 | 71 µM (active) | 
17 | CCCCCCCCCCCCCCCCCCCl |  | -4.65% [at 10.5 µM] (inactive)
18 | C=C[Si]1(C)O[Si](C)(C=C)O[Si](C)(C=C)O[Si](C)(C=C)O1 (stereo not drawn) | inactive | 
19 | CCc1ccc(C(=O)C(C)CN2CCCCC2)cc1 (stereo not drawn) | 0.49 µM (active) | 
20 | O=C(O)CCc1nc2ccccc2[nH]1 | inactive | 
21 | CC(C)C/C=C(\C=O)c1ccccc1 | inactive | 
22 | c1ccc(CN(Cc2ccccc2)Cc2ccccc2)cc1 | 7.96 µM (active) | 
23 | C[C@H](CN1CCCC1)C(=O)c1ccc(C(F)(F)F)cc1 | 1.55 µM (active) | 
24 | C[C@]12CCC(=O)C=C1[C@@H]1C[C@@H]1[C@H]1[C@@H]3[C@@H]4C[C@@H]4[C@@]4(CCC(=O)O4)[C@@]3(C)CC[C@@H]12 | inactive | 
25 | O=C1OC(=O)C2CC=CCC12 (stereo not drawn) | 35.7 µM (active) | 
26 | CC(C)Oc1ccccc1O | inactive | 
27 | c1ccc(-c2ccc(-c3ccccc3)cc2)cc1 |  | -3.95% [at 23.6 µM] (inactive)
28 | CC(C)=CCCC(C)C=O (stereo not drawn) | inactive | 
29 | O=C(O)c1ccc2c(c1)nc(C(=O)NC1CCN(C3CC3)CC1)n2Cc1cc(-c2ccc(Cl)s2)on1 |  | -3.64% [at 23.6 µM] (inactive)
30 | O=C1c2ccccc2C(=O)C1c1ccc2cc(S(=O)(=O)O)cc(S(=O)(=O)O)c2n1 | inactive | 
31 | COC(=O)/C=C/C(C)=C\C=C\C(C)=C\C=C\C=C(C)\C=C\C=C(C)\C=C\C(=O)O | 39.9 µM (active) | 
32 | CC(=O)OCC(=O)[C@@]1(O)CC[C@H]2[C@@H]3CCC4=CC(=O)C=C[C@]4(C)[C@@]3(F)[C@@H](O)C[C@@]21C | inactive | 
33 | N#Cc1ccc(CC(=O)c2cccc(C(F)(F)F)c2)cc1 | 63.3 µM (active) | 
34 | CC1(COc2ccc(CC3SC(=O)NC3=O)cc2)CCCCC1 (stereo not drawn) | inactive | 
35 | Cc1ccc2ccccc2c1[N+](=O)[O-] | inactive | 
36 | C[C@H]1C[C@H]2[C@@H]3CCC4=CC(=O)C=C[C@]4(C)[C@@]3(F)[C@@H](O)C[C@]2(C)[C@@]1(O)C(=O)COP(=O)(O)O | inactive | 
37 | CO[C@@H]1[C@@H](O[C@@H]2O[C@H](C)[C@@H](O[C@H]3C[C@@](C)(O)[C@@H](O)[C@H](C)O3)[C@H](N(C)C)[C@H]2O)[C@@H](CC=O)C[C@@H](C)[C@@H](O[C@@H]2CC[C@H](N(C)C)[C@@H](C)O2)/C=C/C=C/C[C@@H](C)OC(=O)C[C@H]1OC(C)=O | inactive | 
38 | CCC(C(=O)O)c1ccc(N2Cc3ccccc3C2=O)cc1 (stereo not drawn) | 15.5 µM (active) | 

Molecular target: Cytochrome P450 2C19 (Homo sapiens) (UniProt P33261)
Assay: Cytochrome P450 Family 2 Subfamily C Member 19 (CYP2C19) small molecule antagonists: luciferase reporter qHTS assay (AID 1671197); note: nearly all actives have a fitted effect of over 65% in size
Conditions: P450-Glo CYP2C19 enzyme, luciferin luminescence, 1 h; series mostly up to 115 µM
Method in brief: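 Luminescent readout of CYP2C19 activity: luciferin product detected 20 min after adding detection reagent. Before that, compound and enzyme-substrate mix preincubated 10 min at room temperature; NADPH-regenerating system started a 1 h, 37C reaction. Ketoconazole as positive control.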

Cytochrome P450 2C19 (Homo sapiens), sequence (P33261 whole entry, looked up): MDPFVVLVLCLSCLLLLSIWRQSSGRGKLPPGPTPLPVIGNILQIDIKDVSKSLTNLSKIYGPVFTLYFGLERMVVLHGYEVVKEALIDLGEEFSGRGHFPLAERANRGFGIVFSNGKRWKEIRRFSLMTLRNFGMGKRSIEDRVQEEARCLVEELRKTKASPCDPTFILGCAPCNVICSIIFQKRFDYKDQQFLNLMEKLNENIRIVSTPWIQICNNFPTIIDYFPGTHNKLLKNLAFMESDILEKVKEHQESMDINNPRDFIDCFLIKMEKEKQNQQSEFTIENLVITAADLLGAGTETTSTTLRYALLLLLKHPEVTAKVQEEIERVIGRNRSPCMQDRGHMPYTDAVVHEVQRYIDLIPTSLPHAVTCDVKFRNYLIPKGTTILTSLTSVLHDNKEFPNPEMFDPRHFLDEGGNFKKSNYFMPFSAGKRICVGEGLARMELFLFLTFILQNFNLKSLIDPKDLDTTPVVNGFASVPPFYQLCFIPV

Row | SMILES | Potency | activity change, negative = inhibition
39 | CC(C(=O)O)c1ccc2c(c1)Cc1cccnc1O2 (stereo not drawn) | inactive | 
40 | O=S(=O)(O)c1cc(Cl)c(Cl)cc1Cl | inactive | 
41 | C=CC(C)(O)CC/C=C(/C)CCC=C(C)C (stereo not drawn) | 10 µM (active) | 
42 | CCCCCO | inactive | 
43 | Cc1ccc(Cl)c(OCC(O)CNC(C)(C)C)c1 (stereo not drawn) | inactive | 
44 | C(/C=C/C=C/Nc1ccccc1)=Nc1ccccc1 | inactive | 
45 | C=C[Si]1(C)O[Si](C)(C=C)O[Si](C)(C=C)O[Si](C)(C=C)O1 (stereo not drawn) | 63.3 µM (active) | 
46 | CCc1ccc(C(=O)C(C)CN2CCCCC2)cc1 (stereo not drawn) | 4.9 µM (active) | 
47 | O=C(OCCOCCOCCOC(=O)c1ccccc1)c1ccccc1 | 20 µM (active) | 
48 | CC(C)C/C=C(\C=O)c1ccccc1 | 17.8 µM (active) | 
49 | c1ccc(CN(Cc2ccccc2)Cc2ccccc2)cc1 | 5.64 µM (active) | 
50 | O=C(Cl)c1ccc(F)c(Cl)c1 | inactive | 
51 | C[C@]12CCC(=O)C=C1[C@@H]1C[C@@H]1[C@H]1[C@@H]3[C@@H]4C[C@@H]4[C@@]4(CCC(=O)O4)[C@@]3(C)CC[C@@H]12 | 0.871 µM (active) | 
52 | O=C1OC(=O)C2CC=CCC12 (stereo not drawn) | 80 µM (active) | 
53 | COC(=O)c1cc(Cl)ccc1[N+](=O)[O-] | 79.6 µM (active) | 
54 | Cc1cc(N)n(-c2ccccc2)n1 | 28.3 µM (active) | 
55 | O=C(O)c1ccc2c(c1)nc(C(=O)NC1CCN(C3CC3)CC1)n2Cc1cc(-c2ccc(Cl)s2)on1 |  | 14.2% [at 23.6 µM] (inactive)
56 | CC(=O)OCC(=O)[C@@]1(O)CC[C@H]2[C@@H]3CCC4=CC(=O)C=C[C@]4(C)[C@@]3(F)[C@@H](O)C[C@@]21C | inactive | 
57 | N#Cc1ccc(CC(=O)c2cccc(C(F)(F)F)c2)cc1 | 20 µM (active) | 
58 | Cc1ccc2ccccc2c1[N+](=O)[O-] | 79.6 µM (active) | 
59 | C[C@H]1C[C@H]2[C@@H]3CCC4=CC(=O)C=C[C@]4(C)[C@@]3(F)[C@@H](O)C[C@]2(C)[C@@]1(O)C(=O)COP(=O)(O)O | inactive | 
60 | CO[C@@H]1[C@@H](O[C@@H]2O[C@H](C)[C@@H](O[C@H]3C[C@@](C)(O)[C@@H](O)[C@H](C)O3)[C@H](N(C)C)[C@H]2O)[C@@H](CC=O)C[C@@H](C)[C@@H](O[C@@H]2CC[C@H](N(C)C)[C@@H](C)O2)/C=C/C=C/C[C@@H](C)OC(=O)C[C@H]1OC(C)=O | inactive | 
61 | O=C(N[C@@H](Cc1ccccc1)[C@@H](O)C(=O)N1C[C@@H](O)[C@@H](O)C1)c1cc2cc(Cl)ccc2[nH]1 | 39.9 µM (active) | 
62 | CCC(C(=O)O)c1ccc(N2Cc3ccccc3C2=O)cc1 (stereo not drawn) | 21.9 µM (active) | 
63 | O=[N+]([O-])c1ccc(Cl)cc1Cl | inactive | 
